Tested on: RIVA
Assay: growth inhibition by drug plus 177Lu-lilotomab satetraxetan (1 - RLU/untreated control) (fraction); higher = stronger inhibition
Conditions: 177Lu-lilotomab satetraxetan 0.5 ug/ml
Protocol: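 RIVA (RI-1) ABC-DLBCL cells were pretreated or not for 18 h with 0.5 ug/ml 177Lu-lilotomab satetraxetan (600 MBq/mg), washed and seeded (3000 cells/well) on 384-well plates pre-printed with the Selleck Cambridge Cancer Compound library. Viability was read by RealTime-Glo luminescence on days 3-6 after seeding. Effect = 1 - RLU/mean RLU of the 48 untreated no-drug control wells per plate; Bliss score = (M-E)/(1-Fa).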

SMILES | growth inhibition by drug plus 177Lu-lilotomab satetraxetan (10 nM, time (day): 3) | growth inhibition by drug plus 177Lu-lilotomab satetraxetan (10 nM, time (day): 4) | growth inhibition by drug plus 177Lu-lilotomab satetraxetan (10 nM, time (day): 5) | growth inhibition by drug plus 177Lu-lilotomab satetraxetan (10 nM, time (day): 6) | growth inhibition by drug plus 177Lu-lilotomab satetraxetan (100 nM, time (day): 3) | growth inhibition by drug plus 177Lu-lilotomab satetraxetan (100 nM, time (day): 4) | growth inhibition by drug plus 177Lu-lilotomab satetraxetan (100 nM, time (day): 5) | growth inhibition by drug plus 177Lu-lilotomab satetraxetan (100 nM, time (day): 6)
C[C@]12CCC(=O)C(O)=C1CC[C@@H]1[C@@H]2CC[C@]2(C)C(=O)CC[C@@H]12 [Formestane] | 0.476 | 0.532 | 0.553 | 0.549 | 0.447 | 0.508 | 0.53 | 0.533
O=P1(N(CCCl)CCCl)NCCCO1 (stereo not given) [Cyclophosphamide monohydrate] | 0.338 | 0.47 | 0.502 | 0.506 | 0.305 | 0.403 | 0.426 | 0.394
CCC1(c2ccc(N)cc2)CCC(=O)NC1=O (stereo not given) [Aminoglutethimide (Cytadren)] | 0.446 | 0.523 | 0.538 | 0.547 | 0.226 | 0.376 | 0.379 | 0.408
C=C1C[C@@H]2[C@H](CC[C@]3(C)C(=O)CC[C@@H]23)[C@@]2(C)C=CC(=O)C=C12 [Exemestane] | 0.609 | 0.639 | 0.647 | 0.653 | 0.483 | 0.528 | 0.533 | 0.543
CC(=O)Nc1ccc(OC[C@](C)(O)C(=O)Nc2ccc([N+](=O)[O-])c(C(F)(F)F)c2)cc1 [Andarine (GTX-007)] | 0.585 | 0.603 | 0.615 | 0.608 | 0.404 | 0.5 | 0.511 | 0.533
